Here are results for 19 compounds from PubChem BioAssay (EPA / NIEHS).

Assay [1] can be described thus: TOX21_p53_BLA_p3_viability: Viability Assessment in the Tox21 HCT-116 p53 Agonism Beta-lactamase Assay, Phase 3 (AID 2283593).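 Also: cells exposed to compound for 16 h before reading.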 Summed up:
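HCT116 cells, 4000/well, dosed 5 h after plating by pin transfer (217-fold dilution from DMSO stock) and incubated 16 h at 37C, 5% CO2. Viability read as ATP luminescence with CellTiter-Glo after 30 min at room temperature.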

The target of assay [2] is Cellular tumor antigen p53 (Homo sapiens) (UniProt P04637). In words: TOX21_p53_BLA_p3_ratio: Tox21 HCT-116 p53 Agonism Beta-lactamase Assay, Ratio, Phase 3 (AID 2283596). In outline:
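HCT116 p53-bla cells (4000/well) given compound in DMSO (217-fold dilution) after 5 h, incubated 16 h at 37C. CCF4-AM substrate 2 h at room temperature; 460/530 nm emission ratio, gain fitted against DMSO.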

The nature of assay [3]: TOX21_p53_BLA_p4_viability: Viability Assessment in the Tox21 HCT-116 p53 Agonism Beta-lactamase Assay, Phase 4 (AID 2283597).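 Also: hits lower the luminescence signal meaning cytotoxicity.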 In outline: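 HCT-116 p53-bla cells, 4000/well, dosed after 5 h attachment and incubated 16 h at 37 °C, 5% CO2. Viability from CellTiter-Glo ATP luminescence after 30 min at room temperature, taken after the beta-lactamase read; loss of signal indicates cytotoxicity.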

In assay [4] the target is Cellular tumor antigen p53 (Homo sapiens) (UniProt P04637). In words: TOX21_p53_BLA_p5_ratio: Tox21 HCT-116 p53 Agonism Beta-lactamase Assay, Ratio, Phase 5 (AID 2283599). Summed up: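 HCT-116 p53-bla cells (4000/well) plated 5 h, dosed with compound (217-fold DMSO dilution) for 16 h at 37 C; CCF4-AM substrate 2 h at room temperature. Activity is the 460/530 nm emission ratio (405 nm excitation), fitted in gain-of-signal direction versus DMSO.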

Assay [5] in a line: TOX21_p53_BLA_p5_viability: Viability Assessment in the Tox21 HCT-116 p53 Agonism Beta-lactamase Assay, Phase 5 (AID 2283600). Summed up:
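HCT-116 p53 beta-lactamase reporter cells, 4000/well, were exposed to compound (pin transfer, 217-fold dilution) for 16 hours at 37C. Cellular ATP was read by CellTiter-Glo luminescence after 30 min at room temperature.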

Assay [6] deals with Cellular tumor antigen p53 (Homo sapiens) (UniProt P04637). In words: TOX21_p53_BLA_p4_ratio: Tox21 HCT-116 p53 Agonism Beta-lactamase Assay, Ratio, Phase 4 (AID 2283601). Summed up:
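HCT-116 p53 beta-lactamase reporter cells (4000/well) preincubated 5 h, then compound (217-fold dilution of DMSO stock) for 16 h at 37C. CCF4-AM substrate added 2 h at room temperature; 460/530 nm emission ratio fitted upward versus DMSO.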

Assay [7] is described as follows: Tanguay_ZF_120hpf_MORT_legacy: (Legacy) Oregon State University Tanguay Lab 120 Hour Post-fertilization zebrafish Assay for Mortality (AID 2283633). In outline: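 Dechorionated Tropical 5D wild-type zebrafish embryos, one per well from 6 hpf, static exposure in 0.64% DMSO at 28C until 120 hpf. Mortality scored as binary by brightfield microscopy at 24 and 120 hpf.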

The nature of assay [8]: Tanguay_ZF_120hpf_YSE_legacy: (Legacy) Oregon State University Tanguay Lab 120 Hour Post-fertilization zebrafish Assay for Yolk Sac Edema (AID 2283634).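 As to AC50: actives raise the incidence of yolk sac edema above the DMSO baseline.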 In outline:
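Dechorionated Tropical 5D wild-type zebrafish embryos were exposed statically, one per well, from 6 to 120 hpf at 28C in 0.64% DMSO. Yolk sac edema was scored present/absent by brightfield at 120 hpf, and dead embryos were excluded.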

Assay [9] is described as follows: Tanguay_ZF_120hpf_AXIS_legacy: (Legacy) Oregon State University Tanguay Lab 120 Hour Post-fertilization zebrafish Assay for Body Axis Malformation (AID 2283635).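 As to AC50: potency for an increased fraction of larvae scored with body axis malformation.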 Summed up:
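Dechorionated wild-type Tropical 5D zebrafish embryos, one per well, statically exposed from 6 hpf to 120 hpf at 28C in 0.64% DMSO final. Body axis malformation scored present/absent by brightfield microscopy at 120 hpf; dead embryos excluded.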

Assay [10] is described as follows: Tanguay_ZF_120hpf_EYE_legacy: (Legacy) Oregon State University Tanguay Lab 120 Hour Post-fertilization zebrafish Assay for Eye Malformation (AID 2283636).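 Also: binary presence or absence of eye malformation scored by brightfield in 120 hpf larvae.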 In outline:
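Dechorionated Tropical 5D zebrafish embryos, one per well from 6 hpf, static exposure to 120 hpf at 28C, 0.64% DMSO. Eye malformation scored present/absent by brightfield; dead embryos not scored.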

Several values for one entry are separate records, joined by “and”; a condition that tells them apart may be missing. Equal entries are not always repeated. Inconclusive results are not listed. More than one record can exist for a structure, and the calls need not agree. Activity calls are given as the source filed them. The calls were made as follows: active = hit-call score of the fitted dose curve at least 0.9, where 1 is the maximum; inconclusive = response in the unintended direction; inactive = score below 0.9.

For orientation: AC50 means the midpoint of the concentration-response curve, whichever way the signal moves.

Chain of Cellular tumor antigen p53 (Homo sapiens) (P04637 whole entry, looked up): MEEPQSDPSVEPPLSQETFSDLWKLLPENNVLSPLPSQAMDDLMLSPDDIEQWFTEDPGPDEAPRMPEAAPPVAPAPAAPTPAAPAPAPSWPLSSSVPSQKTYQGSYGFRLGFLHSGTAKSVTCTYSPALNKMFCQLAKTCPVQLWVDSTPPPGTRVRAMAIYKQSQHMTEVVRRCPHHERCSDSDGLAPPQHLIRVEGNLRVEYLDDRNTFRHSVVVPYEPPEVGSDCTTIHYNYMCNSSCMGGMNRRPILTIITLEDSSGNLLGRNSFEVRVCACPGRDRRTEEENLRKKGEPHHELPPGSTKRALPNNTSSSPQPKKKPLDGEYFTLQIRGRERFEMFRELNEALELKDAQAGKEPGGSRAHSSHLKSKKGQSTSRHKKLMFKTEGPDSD

Consider `c1ccc2c(c1)Cc1ccccc1-2`, for which the outcome in [1], in [2], in assay [3], in [4], in assay [5] and in assay [6] was inactive. In addition, the call in assay [7], in assay [8], in assay [9] and in [10] was inactive. Further, the AC50 in assay [4] is 87.3 µM (active).

Regarding `Cc1cc(C)c(O)c(C)c1`, the outcome in assay [1], in assay [2], in assay [3], in [4], in assay [5] and in [6] was inactive. In addition, the call in [7] and in assay [9] was inactive.

As to `CCCCCCCCCCCCCC[N+](C)(C)C`, the half-maximal activity concentration (AC50) in [1] is 37.5 µM (active); in assay [2] it was 39.8 µM (active) and 14.6 µM (active); in [3], 52.4 µM (active) and 13.2 µM (active) and 35.4 µM (active); in [4] it was 31.2 µM (active) and 16.1 µM (active); in assay [5], 76.6 µM (active) and 45.3 µM (active); in assay [6], 63.8 µM (active) and 26.6 µM (active) and 23.1 µM (active). Besides, the call in [1], in assay [2], in assay [4] and in assay [5] was inactive.

On to `CC(C)(C)CC(C)(C)c1ccc(O)c(-n2nc3ccccc3n2)c1`, for which, in assay [1], the half-maximal activity concentration (AC50) was 38.6 µM (active). Further, the call in [1], in assay [2], in assay [3], in [4], in assay [5] and in [6] was inactive. Moreover, the result in assay [7], in assay [8], in [9] and in [10] was inactive.

With `Oc1cccc(O)c1`, the outcome in assay [1], in assay [2], in [3], in [4], in assay [5] and in assay [6] was inactive. Further, the compound was called inactive in assay [7], in [8], in assay [9] and in [10].

For the compound `CCCOC(=O)c1ccc(O)cc1`, the call in assay [1], in assay [2], in [3], in assay [4], in assay [5] and in assay [6] was inactive. Besides, the call in assay [7] and in assay [10] was inactive. In addition, the half-maximal activity concentration (AC50) was 35 µM (active) in assay [8] and 46.4 µM (active) in [9].

For `C[C@@H]1C[C@H]2[C@@H]3CCC4=CC(=O)C=C[C@]4(C)[C@@]3(F)[C@@H](O)C[C@]2(C)[C@@]1(O)C(=O)COP(=O)(O)O`, the compound was classed as inactive in assay [1], in assay [3], in assay [4], in assay [5], in assay [7] and in assay [8]. Also, the compound was called inactive in assay [9] and in assay [10].

Regarding `COCC(C)OCC(C)O` (configuration not stated), the call in [7] and in assay [10] was inactive.

Regarding `C#C[C@]1(O)CC[C@H]2[C@@H]3CCC4=CC(=O)CC[C@@H]4[C@H]3CC[C@@]21C`, the call in [7], in [8], in assay [9] and in assay [10] was inactive.

Regarding `OC1CCCCC1`, the outcome in assay [2], in [3], in assay [4], in assay [5], in assay [7] and in assay [8] was inactive. Also, the compound was classed as inactive in assay [9] and in assay [10].

With `CC[C@H](C)[C@@H](C(=O)O)n1sc2ccccc2c1=O`, the result in assay [2], in assay [3], in assay [4], in [7], in [8] and in assay [9] was inactive. For the same compound, the compound was classed as inactive in [10].

As for `CCCCCCCCCCCCCCCS(=O)(=O)Oc1ccccc1`, the compound was called inactive in [1], in assay [3], in assay [4], in assay [6], in assay [7] and in assay [8]. Also, the compound was classed as inactive in [9].

For `OCCC(F)(F)C(F)(F)C(F)(F)C(F)(F)C(F)(F)C(F)(F)C(F)(F)C(F)(F)F`, the result in [2], in assay [4], in assay [5], in [6], in [7] and in assay [9] was inactive.

`O=C(OCCOCCOC(=O)c1ccccc1)c1ccccc1`: the outcome in assay [2], in [3], in assay [4], in assay [5], in [6] and in assay [7] was inactive. The compound was called inactive in [8], in assay [9] and in assay [10].

Turning to `O=C(O)c1ccccc1C(c1ccc(O)cc1)c1ccc(O)cc1`, the compound was called inactive in assay [7], in [8], in [9] and in [10].

Consider `CCCCCCCCOC(=O)CCCCCCCCC(=O)OCCCCCCCC`, for which the outcome in [2], in [3], in assay [4], in assay [7], in [8] and in assay [9] was inactive. For the same compound, in [10], the result was inactive.

Consider `CN1CCC[C@H]1c1cccnc1`, for which the compound was classed as inactive in assay [7], in [8], in assay [9] and in assay [10].

Turning to `c1ccc2c(c1)ccc1ccccc12`, the result in assay [2], in assay [3], in assay [6], in assay [7], in [8] and in assay [9] was inactive. In addition, the call in [10] was inactive.

`NC(=O)N(O)[C@@H]1C=C[C@H](Oc2cccc(Oc3ccc(F)cc3)c2)C1`: the call in [1], in [2], in assay [4], in [7], in assay [8] and in assay [9] was inactive. Further, the call in [10] was inactive. The half-maximal activity concentration (AC50) in assay [3] was 84.2 µM (active); in assay [6] it was 74.5 µM (active).
